This is part of a sample that, as a whole, favours compounds with a hit. Of some 83,000 tested, about 20% had one in any assay.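 Results are percent growth after 48 hours of single-concentration exposure. 100 means growth as in untreated cells, lower positive values show inhibition; negative values down to -100 show cell death.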 Unmarked numbers belong to inactive results. Activity calls are given as the source filed them. How the source made its calls: active means growth percent below 10; inactive means the rest.

The source of these data is PubChem BioAssay (NCI).

Among the test systems are HT29 colon; SNB-19 CNS; U251 CNS; PC-3 prostate; SK-MEL-5 melanoma; UACC-62 melanoma; LOX IMVI melanoma; SK-MEL-28 melanoma; SK-MEL-2 melanoma; EKVX NSCLC; SN12C renal; UO-31 renal; TK-10 renal; ACHN renal; CAKI-1 renal; A498 renal; CCRF-CEM leukemia; MOLT-4 leukemia; SNB-75 CNS.
Experiment in all cases: NCI-60 one-dose screen, 48 h (100 = growth as untreated, 0 = no growth, -100 = all killed)
What all share (settings): 10 µM

As for `CC1(c2ccccc2)NC(=O)N(CC(=O)Nc2ccc(C(=O)/C=C/c3ccc(Cl)cc3)cc2)C1=O` (stereo not drawn), the growth in the assay with HT29 colon was -46.9% (active); in the assay with SNB-19 CNS it was 30.9%; in the assay on U251 CNS, -71.7% (active); in the assay on PC-3 prostate it was 9.23% (active); in the assay with SK-MEL-5 melanoma, -60.9% (active); in the assay on UACC-62 melanoma, 1.17% (active). In addition, the growth in the assay on LOX IMVI melanoma was -100% (active); with SK-MEL-28 melanoma it was 15.8%; in the assay with SK-MEL-2 melanoma it was 34%; in the assay on EKVX NSCLC it was 30.3%; in the assay with SN12C renal it was 19.4%; in the assay with UO-31 renal, 22.7%. In addition, the growth in the assay on TK-10 renal is 67.9%; in the assay with ACHN renal, 13.4%; in the assay on CAKI-1 renal, 21.4%; in the assay on A498 renal, 76.7%; in the assay with CCRF-CEM leukemia it was 7.4% (active); in the assay with MOLT-4 leukemia, -4.5% (active).
For the compound `O=C(Nc1nc2ccc([N+](=O)[O-])cc2s1)Nc1cc(Cl)ccc1I`, the growth is -42.2% (active) with HT29 colon; -42% (active) in the assay on SNB-75 CNS; 4.09% (active) in the assay with SNB-19 CNS; -23.5% (active) in the assay with U251 CNS; -14.7% (active) in the assay with PC-3 prostate; -94.3% (active) in the assay on SK-MEL-5 melanoma. Also, the growth with UACC-62 melanoma was -54.1% (active); with LOX IMVI melanoma, -82.4% (active); with SK-MEL-28 melanoma, -52.7% (active); in the assay with SK-MEL-2 melanoma it was -62.1% (active); with EKVX NSCLC it was -23.7% (active); in the assay with SN12C renal, -16.8% (active). Besides, the growth was -18.3% (active) in the assay with UO-31 renal; -4.54% (active) in the assay on TK-10 renal; -3.53% (active) with ACHN renal; -24.7% (active) in the assay with CAKI-1 renal; -16.8% (active) with A498 renal; -36.8% (active) with CCRF-CEM leukemia. In addition, the growth in the assay on MOLT-4 leukemia is -44.6% (active).
As to `O=C(CSc1nnc(-c2ccc3nc(-c4ccc(Cl)cc4)[nH]c3c2)o1)Nc1ccc(Cl)cc1`, the growth was -35.4% (active) in the assay on HT29 colon; 58% with SNB-75 CNS; -49.4% (active) in the assay with SNB-19 CNS; -57.7% (active) with U251 CNS; -7.65% (active) in the assay with PC-3 prostate; -68.9% (active) in the assay with SK-MEL-5 melanoma. Moreover, the growth in the assay on UACC-62 melanoma is -87.1% (active); in the assay with LOX IMVI melanoma it was -99.2% (active); in the assay with SK-MEL-28 melanoma, -76.9% (active); in the assay with SK-MEL-2 melanoma, -25.2% (active); in the assay on EKVX NSCLC, 5.97% (active); in the assay with SN12C renal, -93.7% (active). Besides, the growth in the assay with UO-31 renal was -45.4% (active); in the assay with TK-10 renal it was 50.7%; in the assay with ACHN renal, -89.7% (active); with CAKI-1 renal, -35.6% (active); with A498 renal, 26%; in the assay with CCRF-CEM leukemia it was -1.24% (active). Further, the growth in the assay with MOLT-4 leukemia was -4.88% (active).
As to `Cc1noc2c(Cc3ccc([N+](=O)[O-])cc3)nn(CC(=O)N/N=C/c3ccc(Br)cc3)c(=O)c12`, the growth with HT29 colon is 86.1%; with SNB-75 CNS, 104%; in the assay on SNB-19 CNS, 69.6%; with U251 CNS it was 70.4%; with PC-3 prostate, 78.1%; with SK-MEL-5 melanoma it was 92%. Further, the growth in the assay with UACC-62 melanoma was 80.1%; in the assay on LOX IMVI melanoma, 52.2%; in the assay with SK-MEL-28 melanoma, 96.4%; in the assay on SK-MEL-2 melanoma, 116%; in the assay on EKVX NSCLC, 90.2%; in the assay with SN12C renal, 81%. Moreover, the growth in the assay on UO-31 renal was 57.7%; in the assay with TK-10 renal, 112%; in the assay on ACHN renal it was 43.6%; in the assay with CAKI-1 renal, 84%; in the assay with A498 renal, 121%; with CCRF-CEM leukemia, 103%. Also, the growth in the assay with MOLT-4 leukemia was 103%.
On to `O=[N+]([O-])c1ccc(-c2nc(-c3ccccc3)c(-c3ccccc3)n2-c2ccc(S(=O)(=O)Nc3ncccn3)cc2)cc1`, for which the growth in the assay on HT29 colon is 41.4%; with SNB-75 CNS it was 44.1%; in the assay with SNB-19 CNS, 27.3%; in the assay with U251 CNS, 35.8%; in the assay with PC-3 prostate, 29.7%; in the assay on SK-MEL-5 melanoma it was 28.4%. Further, the growth is 42% in the assay on UACC-62 melanoma; 28% in the assay with LOX IMVI melanoma; 36.2% with SK-MEL-28 melanoma; 69.4% in the assay with SK-MEL-2 melanoma; 22.8% in the assay with EKVX NSCLC; 38.9% in the assay with SN12C renal. Moreover, the growth was 66% in the assay on TK-10 renal; 50.1% in the assay with ACHN renal; 29% with CAKI-1 renal; 79.3% with A498 renal; 20.8% in the assay with CCRF-CEM leukemia; 26.2% in the assay on MOLT-4 leukemia.
Regarding `O=C(CSc1nnc(-c2c[nH]c3ccccc23)n1-c1ccccc1)c1ccc(Br)cc1`, the growth in the assay with HT29 colon is 57.4%; in the assay on SNB-75 CNS, 38.8%; with SNB-19 CNS, 70.2%; in the assay on U251 CNS, 61.6%; in the assay with PC-3 prostate, 46.2%; in the assay with SK-MEL-5 melanoma it was 17.2%. Also, the growth was 35.2% in the assay with UACC-62 melanoma; 41.8% in the assay with LOX IMVI melanoma; 34.9% in the assay on SK-MEL-28 melanoma; -19.5% (active) in the assay on SK-MEL-2 melanoma; 10.8% with EKVX NSCLC; 72.9% with SN12C renal. For the same compound, the growth was 26% in the assay on UO-31 renal; 64.9% with TK-10 renal; 37.4% in the assay on ACHN renal; 44.3% in the assay on CAKI-1 renal; 36% with A498 renal; 86.4% with CCRF-CEM leukemia. The growth in the assay on MOLT-4 leukemia was 92.2%.
Take `CN1CCN(c2ccc(Nc3nc(NCCCNC(=O)c4ccc(Cl)cc4)c4sccc4n3)cc2)CC1`: the growth in the assay with HT29 colon was 35.4%; in the assay with SNB-75 CNS, 99.5%; with SNB-19 CNS, 104%; with U251 CNS, 44.6%; in the assay on PC-3 prostate it was 61.6%; in the assay with SK-MEL-5 melanoma, 72.4%. Moreover, the growth is 86% in the assay with UACC-62 melanoma; 59.7% in the assay on LOX IMVI melanoma; 89.1% with SK-MEL-28 melanoma; 113% in the assay on SK-MEL-2 melanoma; 88.3% in the assay on EKVX NSCLC; 74.5% in the assay with SN12C renal. The growth in the assay on UO-31 renal was 67.3%; in the assay on TK-10 renal, 115%; with ACHN renal, 73.1%; in the assay with CAKI-1 renal, 79.9%; in the assay on A498 renal it was 136%; with CCRF-CEM leukemia, 34.8%.
Consider `O=C(CSc1ccc(-c2ccc(Cl)cc2)nn1)Nc1ccc(Cl)c(C(F)(F)F)c1`, for which the growth with HT29 colon is 40.6%; in the assay with SNB-75 CNS, 58.6%; in the assay on SNB-19 CNS, 71.9%; in the assay on U251 CNS, 73.1%; in the assay with PC-3 prostate, 71.9%; with SK-MEL-5 melanoma it was 55.9%. Also, the growth with UACC-62 melanoma was 32.7%; in the assay with LOX IMVI melanoma, 47.3%; in the assay on SK-MEL-28 melanoma it was 66.9%; in the assay with SK-MEL-2 melanoma, 59.7%; in the assay with EKVX NSCLC it was 44.3%; in the assay with SN12C renal, 79.3%. The growth in the assay with TK-10 renal was 66%; in the assay on ACHN renal, 79.3%; in the assay with CAKI-1 renal it was 61.3%; in the assay with A498 renal it was 89.9%; in the assay with CCRF-CEM leukemia it was 44.9%; in the assay with MOLT-4 leukemia, 11%.
